1 molecule from PubChem BioAssay AID1558 (National Center for Advancing Translational Sciences (NCATS), 2009) can be followed below.

The assay concerns the target Microtubule-associated protein tau (Homo sapiens) (UniProt P10636). The assay is described as follows: Confirmation Concentration-Response Assay for Inhibitors of Tau Fibril Formation, Thioflavin T Binding. The following applies: recombinant tau K18 P301L (four-repeat tau fragment) heparin fibrillization, ThT fluorescence. From the text: NIH Molecular Libraries Probe Production Network [MLPCN] NIH Chemical Genomics Center [NCGC] MLPCN Grant: X01 MH083262-01 Assay Provider: Carlo Ballatore, University of Pennsylvania NCGC Assay Overview: The microtubule-associated protein tau is an abundant protein in the axons of neurons that stabilizes microtubules. With its ability to modulate microtubule dynamics, tau contributes directly or indirectly, to key structural and regulatory cellular functions. Particularly important is the influence tau exerts on axonal transport, which allows signaling molecules, trophic factors and other essential cellular constituents to travel along the axons. Under pathological conditions, tau becomes sequestered into insoluble aggregates called neurofibrillary tangles. […] This assay monitors tau fibrillization by Thioflavin T (ThT) fluorescence. […]
For screening, 2 uL/well human K18 P301L (15 uM unlabeled and 0.24 uM Alexa 594-labeled tau, final concentrations) in reagent buffer (100 mM sodium acetate pH 7) was dispensed into black solid 1536-well plates (Grenier) using a solenoid-based dispenser. […] After a 1 hr ambient incubation, the plates were read by an Envision (Perkin Elmer) to monitor ThT fluorescence (450/8 nm excitation and 510/23 nm emission). […]

SMILES strings stand for the structures. Inconclusive results are not listed. Active and inactive are the calls of the source. Calls come from the whole dose curve; as a rule, active = well fitted inhibition curve with a large enough effect; inconclusive = small, poorly fitted or top-dose-only effect; inactive = flat fitted curve, though single readings scatter.

Chain of Microtubule-associated protein tau (Homo sapiens) (P10636 561-689 P618L limits assumed): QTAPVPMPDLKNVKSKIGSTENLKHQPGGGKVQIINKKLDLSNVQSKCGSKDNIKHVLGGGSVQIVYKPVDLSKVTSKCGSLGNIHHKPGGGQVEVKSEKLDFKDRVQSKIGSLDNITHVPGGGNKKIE

For the molecule `CC(N)[C@H](O)c1ccc(O)c(O)c1` (stereo partly specified), the Potency was 7.94 µM (active).
